Common to all, as to assay: NCI-60 one-dose screen, 48 h (100 = growth as untreated, 0 = no growth, -100 = all killed)
What all share (conditions): 10 µM unless noted

In experiment [1] the test system is HCT-15 colon.
The subject of experiment [2] is HT29 colon.
The test system of experiment [3] is SNB-75 CNS.
The subject of experiment [4] is SNB-19 CNS.
Experiment [5] deals with U251 CNS.
Experiment [6] concerns PC-3 prostate.
The test system of experiment [7] is SK-MEL-5 melanoma.
Experiment [8] concerns UACC-62 melanoma.
Experiment [9] has as its system LOX IMVI melanoma.
Experiment [10] relates to SK-MEL-2 melanoma.
Experiment [11] relates to EKVX NSCLC.
Experiment [12] relates to SN12C renal.
For experiment [13], the system named is UO-31 renal.
Experiment [14] has as its system TK-10 renal.
In experiment [15] the test system is ACHN renal.
Experiment [16] has as its system A498 renal.
The subject of experiment [17] is CCRF-CEM leukemia.
The subject of experiment [18] is MOLT-4 leukemia.
Experiment [19] relates to CAKI-1 renal.
Experiment [20] deals with SK-MEL-28 melanoma.

Each structure is given as a SMILES string. The panel holds about 83,000 compounds, 20% with a hit somewhere; the sample as a whole holds those more often.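 Single-dose data. Exposure time 48 hours. Values below 10 considered active.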 Unmarked numbers belong to inactive results. The source made the active and inactive calls.

With `O=c1[nH]c2ccccc2cc1CSc1ccccc1Nc1nccc(-c2ccc(Cl)cc2)n1`, the growth in [1] was 101%; in experiment [2], 109%; in experiment [3], 71.7%; in experiment [4] it was 98.8%; in [5], 104%; in experiment [6], 87.9%. The growth in [7] is 96.6%; in experiment [8], 77.1%; in experiment [9] it was 96.3%; in experiment [10] it was 113%; in experiment [11], 88.6%; in [12] it was 94.9%. Further, the growth was 83.3% in [13]; 115% in [14]; 81.5% in experiment [15]; 85.5% in experiment [16]; 101% in [17]; 100% in [18].

Consider `N#Cc1c(Nc2ccccc2)nn2c(-c3ccc([N+](=O)[O-])cc3)ccnc12`, for which the growth in experiment [1] is 99.3%; in experiment [2], 103%; in [3], 102%; in experiment [4], 100%; in experiment [5], 99.8%; in experiment [6] it was 103%. Besides, the growth in [7] was 88.6%; in experiment [8], 93.3%; in [9] it was 93.7%; in experiment [11], 99.5%; in experiment [12], 104%; in experiment [13] it was 84%. The growth was 98% in experiment [14]; 102% in [15]; 91.9% in experiment [19]; 104% in experiment [17]; 105% in experiment [18].

Take `Cc1ccc(-n2cc(/C=N/NC(=O)c3ccncc3)c(-c3ccc(S(C)(=O)=O)cc3)n2)cc1`: the growth in experiment [1] is 37%; in experiment [2], 76.6%; in [3], 95.7%; in experiment [4], 89.9%; in experiment [5], 97.5%; in experiment [6] it was 81.5%. For the same compound, the growth in [8] was 76.9%; in [9], 74%; in experiment [20] it was 93.4%; in [10] it was 97.7%; in experiment [11], 95.2%; in experiment [12] it was 89.4%. In addition, the growth is 80.4% in [13]; 118% in experiment [14]; 98% in [15]; 90.2% in [19]; 88.2% in experiment [16]; 84% in [17]. Further, the growth in experiment [18] was 70.4%.

Take `COc1cc2oc(-c3cccc(N)c3)cc(=O)c2c(OC)c1OC`: the growth in experiment [1] is 101%; in [2], 109%; in [3], 97.8%; in [4] it was 97.8%; in experiment [5], 103%; in experiment [6] it was 98.7%. Further, the growth is 93.5% in [8]; 111% in [9]; 108% in experiment [20]; 102% in [10]; 104% in experiment [11]; 96.6% in [12]. Also, the growth is 80.6% in experiment [13]; 96.9% in experiment [14]; 103% in experiment [15]; 83.5% in experiment [19]; 101% in experiment [16]; 102% in experiment [17]. The growth in experiment [18] is 106%.

Take `Cc1ccc(-c2cc3nc(C(Cl)Cl)nc(C)n3n2)cc1`: the growth in experiment [1] is 109%; in experiment [2], 104%; in experiment [3], 129%; in experiment [4], 104%; in experiment [5], 108%; in [6], 98.1%. Further, the growth in experiment [7] is 98.2%; in experiment [8], 99.6%; in experiment [9], 96.8%; in experiment [10], 110%; in experiment [11], 92.3%; in experiment [13], 80.9%. Further, the growth in experiment [14] was 166%; in experiment [15], 87.4%; in experiment [16], 132%; in [17], 98.4%; in experiment [18] it was 103%.

Regarding `CCn1c2ccccc2c2cc(-n3nncc3-c3ccccc3)ccc21`, the growth is 8.42% (active) in experiment [1]; 2.01% (active) in [2]; 27.4% in [3]; 24.1% in [4]; 25.1% in experiment [5]; 29.1% in experiment [6]. In addition, the growth is -11.7% (active) in [7]; 35.5% in [8]; -29.5% (active) in [9]; 68.2% in experiment [10]; 45.5% in [11]; 36.8% in experiment [13]. Further, the growth is 90.5% in [14]; 29.2% in experiment [15]; -0.537% (active) in experiment [16]; 19.5% in experiment [17]; 12.7% in [18].

`C#CCC#CCN1CCC[C@H]1C(=O)NCC(=O)OC`: the growth in [1] was 102%; in experiment [2], 104%; in experiment [3], 105%; in [4], 98.9%; in experiment [5], 103%; in experiment [6], 98.4%. The growth in experiment [8] was 104%; in experiment [9], 94.4%; in [20], 101%; in experiment [10], 99.8%; in [11] it was 98.4%; in experiment [12], 98.4%. The growth in experiment [13] was 98.5%; in experiment [14] it was 99.4%; in experiment [15], 101%; in experiment [19], 102%; in experiment [16] it was 129%; in [17], 109%. Further, in experiment [18], the growth was 107%.

As for `CCOc1ccc(C(=O)Nc2ncc(Cc3ccc(F)cc3)s2)cc1`, the growth was 14.7% in [1]; -18.2% (active) in experiment [2]; 10.2% in experiment [3]; 29.6% in experiment [4]; 16% in experiment [5]; 27.4% in [6]. The growth in experiment [8] was 33%; in experiment [9], 23.7%; in experiment [20], 61.9%; in experiment [10], -7.6% (active); in experiment [11], 41.3%; in [12], 36%. Further, the growth in experiment [13] was 41.9%; in experiment [14], 57.9%; in experiment [15], 37.6%; in experiment [19] it was 38%; in [16] it was 13.9%; in experiment [17], 17.3%. The growth in experiment [18] is 18.7%.

Turning to `CNC(=O)c1cc(Oc2ccc3nc(NC(=O)c4ccc(N5CCOCC5)c(C(F)(F)F)c4)sc3c2)ccn1`, the growth in [1] is 51.5%; in experiment [2] it was 48.5%; in experiment [3] it was 96.2%; in experiment [4], 86.6%; in experiment [5], 65.6%; in [6] it was 59%. Also, the growth was 28.8% in experiment [7]; 47.7% in experiment [8]; 76.3% in [9]; 78.7% in [11]; 54.7% in experiment [13]; 127% in experiment [14]. Besides, the growth was 91.5% in experiment [15], 87.2% in experiment [19], 75.6% in [17] and 75.8% in [18].
